Compounds with a hit are over-represented: about 1.6% of the library has one in this group of screens.
PG9 Ab binder: binders of HIV-1 gp120 antibody PG9, primary screen, biochemical, TR-FRET; TR-FRET gp120-PG9 antibody binding; inhibition, % at 6.7 µM; 0.43% of 360,000 active; AID 624416, 2012; in the data active = inhibition above about 8.5%
Rev-erbA mod: modulators of Rev-erb alpha DNA binding, primary screen, biochemical, FITC-DNA, fluorescence polarization, uHTS. activity, % at 10 µM. AID 1259318, 2017. 0.79% of 370,000 active. Rev-erbα–FITC-DNA binding, 90 min;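 active = activity above about 14%, limit read from the data; passing the limit was not always enough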;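 note: 0% = DMSO wells with 35 nM protein and 100% = DMSO wells with 750 nM protein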
V-ATPase pHluor: regulators of yeast V-ATPase proton pumping, primary screen, pHLuorin cytosolic pH fluorescence; 0.37% of 350,000 active; S. cerevisiae; response, % at 10 µM; AID 504577, 2011; in the data active = response mostly above about 7.3%, no sharp cut-off; inactive = mostly below about 5.4%; note: actives read high
NPR1 activator: GC-A stimulated cGMP production enhancers – HEK293 GC-A cells, cGMP TR-FRET, EC30 ANP, primary screen. 0.14% of 370,000 active. Atrial natriuretic peptide receptor 1 (Homo sapiens), P16066. 0% at EC30 ANP, 100% saturating ANP. activation, % at 10 µM. AID 1671463, 2021; in the data active = activation above about 40%
NPR2 activator: human GC-B receptor activators, primary screen, HEK293 GC-B cells, cGMP TR-FRET, EC30 CNP. activation, % at 10 µM. AID 1920062, 2024. 0% at EC30 CNP, 100% saturating CNP. 0.11% of 370,000 active. Atrial natriuretic peptide receptor 2 (Homo sapiens), P20594;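 active = activation at 10 µM reaching about 35% in either raw or pattern-adjusted values, limit read from the data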
NR1D1 mod conf: modulators of Rev-erb alpha DNA binding, confirmation, biochemical, FITC-DNA, fluorescence polarization, single point; activation, % at 25 µM; 61% of 3,000 active; shares compounds with Rev-erbA mod; 90 min;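 active = activation at or above a set limit, or at least 3 SD above the negative control mean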;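 note: 0% = 35 nM protein with DMSO and 100% = 750 nM protein high control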
RORg DNA counter: modulation of RORgamma DNA binding, dose response, counter-screen for Rev-erb alpha modulator project, biochemical, fluorescence polarization, FITC-DNA | shares compounds with Rev-erbA mod | purified RORgamma protein-FITC-DNA binding | IC50, µM | 8% of 910 active;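 active = Compounds whose fitted half-maximal concentration for disrupting protein-DNA binding is below 10 micromolar; the record names Rev-erb in its text, so the target is in doubt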
Active calls of the source: *; i = inactive; / = not tested or not shown.

SMILES	PG9 Ab binder	Rev-erbA mod	V-ATPase pHluor	NPR1 activator	NPR2 activator	NR1D1 mod conf	others
Cc1ccc(S(=O)(=O)N(C)[C@H]2C[C@H]3c4cc(-c5ccccc5C)ccc4CCN3C[C@H]2[C@H](C)O)cc1	/	-4.9	/	1.9	3.5	/
COC1=C[C@H](C(=O)NCc2ccccc2)[C@H](C)[C@@H](c2ccccc2)CC1=O	/	-3.3	/	-2.1	-6.9	/
COc1cc(C(=O)Nc2nc3ccc(S(C)(=O)=O)cc3s2)cc(OC)c1C	2.7	21.0*	-0.3	-3.7	0.1	9.7
O=C(Nc1ccccc1)Nc1ncc([N+](=O)[O-])s1	-2.1	22.6*	0.5	7.5	10.2	11.3
Cc1ccccc1CS(=O)(=O)Cc1ccc(C(=O)Nc2c(C)cccc2C)o1	/	-4.4	/	0.1	-5.7	/
COc1cc(OC)cc(C(=O)N=c2sc3ccccc3n2C)c1	2.1	15.9	-4.3	-15.7	-0.4	/
CCN1C(=O)CSC1=NC12CC3CC(CC(C3)C1)C2	-0.3	49.1*	2.2	2.5	-0.1	58.4*	RORg DNA counter=>40
COc1ccc(S(=O)(=O)N2CCc3ccccc32)cc1C(=O)Nc1ccc(NC(C)=O)cc1	0.7	57.5*	-0.9	-3.9	-1.2	41.4*	RORg DNA counter=>40
Cc1nc2cc(C(=O)N3CCN(C(=O)C(Cl)Cl)CC3)ccc2n1C1CCCC1	/	3.4	/	2.6	-0.6	/
Cc1cc(NC(=O)CSc2nc(-c3ccccc3Cl)nc3c2c(=O)n(C)c(=O)n3C)no1	1.3	28.0*	-7.1	-0.8	-15.9	6.8
FC(F)OC(Cl)C(F)(F)F (stereo unspecified)	/	-2.8	/	/	/	/
O=C(CSc1ncnc2nc[nH]c12)c1ccc(Cl)cc1	2.7	-4.0	3.7	9.8	-2.3	/
O=S(=O)(c1ccc(Cl)cc1)N1CCN(c2nc(-c3cccs3)nc3ccccc23)CC1	-2.3	29.4*	2.3	-3.5	-5.3	14.5
CC1(c2ccc(OC(F)F)cc2)NC(=O)N(CC(=O)Nc2ccccc2)C1=O (stereo unspecified)	0.8	3.8	0.8	2.5	0.2	/
C[n+]1ccc(/C=C/c2cccs2)cc1	-2.4	0.8	-1.6	-3.5	2.1	/
COc1cc2c(c(OC)c1OC)[C@@]1(c3ccccc3)CCCCC[C@H]1[C@@H]2NC(=O)C(F)(F)F	-2.4	13.1*	/	-5.8	-6.9	5.7
CN(CCOC(=O)c1cc2ccccc2o1)C1CN(Cc2cn(Cc3ccccc3F)nn2)S(=O)(=O)C1 (stereo unspecified)	/	-1.4	/	1.9	3.0	/
COC(=O)Cn1c(=NC(=O)c2cc(OC)cc(OC)c2)sc2cc(OC)ccc21	1.8	31.2*	2.7	18.0	9.7	4.8
COc1ccc(C2C(C#N)=C(N)SC(N)=C2C#N)cc1OC	7.8	0.3	0.9	-1.8	1.6	/
C=CC[C@H]1c2ccccc2[C@H]2N3N=Cc4ccccc4[C@H]3[C@H](CCc3ccccc3)C(=O)N2N1C(=O)c1ccccc1	/	-6.1	/	-3.5	4.1	/
CC(C)CSc1ncccc1-c1nc2ccccc2[nH]1	/	16.8*	/	4.0	-5.9	11.3*
CCOC(=O)c1sc(NC(=O)c2ccccc2OCC)nc1C	-1.2	35.9*	-0.7	2.6	-3.2	3.9
Nn1c(SCC(=O)NC2CCCCC2)nnc1-c1cc(-c2ccc(F)cc2)n[nH]1	/	7.1	/	3.3	-8.4	/
Cc1ccccc1CN1CCCCC(NC(=O)c2ccc(N(C)C)cc2)C1=O (stereo unspecified)	/	5.4	/	0.7	-1.6	/
COC(=O)c1ccc2nc(-c3ccccc3)c(Cc3ccccc3C(F)(F)F)n2c1	0.6	22.1*	/	11.7	14.8	19.5*
